# Compound activity from PubChem.
# NADH coupling – inhibitors of PK/LDH coupling enzymes, profiling panel, artefact control, biochemical, MLSMR library; IC50, µM (series often up to 10 µM); 65,000 compounds, 0.02% hits; coupled PK/LDH NADH assays, four targets; AID 774, 2007;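 active = single-dose screening hits from any of four coupled enzyme assays that gave an IC50 when retested across doses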;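 also: the DPM-DC format reads NADH fluorescence rather than 340 nm absorbance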
# MK inhibit – S. pneumoniae MK inhibitors, primary screen, biochemical, PK/LDH-coupled NADH absorbance; mevalonate kinase [Streptococcus pneumoniae D39]; purified MK, PK/LDH-coupled NADH absorbance 340 nm; inhibition, % at 10 µM; 65,000 compounds, 0.48% hits; AID 555, 2006;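 active = ranked among the strongest by inhibition in the single 10 µM screen, a fixed top-ranked set picked for dose follow-up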
# Spn PMK inh – S. pneumoniae PMK inhibitors, primary screen, biochemical, mevalonate pathway, pilot trial included | purified PMK, PK/LDH-coupled NADH absorbance 340 nm | AID 539, 2006 | phosphomevalonate kinase (Streptococcus pneumoniae D39) | inhibition, % at 10 µM | 65,000 compounds, 0.49% hits;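 active = top-ranked compounds by inhibition in the single 10 µM screen, taking a fixed number of the strongest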
# DPM-DC inhibit – S. pneumoniae DPM-DC inhibitors, primary screen, biochemical, PK/LDH-coupled NADH fluorescence | diphosphomevalonate decarboxylase (Streptococcus pneumoniae D39) | purified DPM-DC | calls only at 10 µM | 65,000 compounds, 0.49% hits | AID 556, 2006;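 active = the 320 compounds with the highest percent inhibition in the single-dose primary screen, excluding strongly autofluorescent ones, cut at about 32% in these data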;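 also: kinetic rate of NADH fluorescence loss reporting ADP formed by the decarboxylase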
# Autofluor 339 – intrinsic fluorescence of library compounds, ex339/em460 – biochemical, MLSMR library, data from DPM-DC assay, artefact control, profiling panel. compound autofluorescence, ex339/em460 nm, NADH buffer; stronger effect = higher value; 1 = no-compound wells, NADH background. fluorescence fold increase at 10 µM. 65,000 compounds, 5.5% hits;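 active = at 10 µM, mean starting fluorescence two-fold or more over control wells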;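 also: signal is the first read of a kinetic run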
# A340 absorber – compound light absorbance at 340 nm, profiling panel, artefact control, biochemical, MLSMR library, data from PS, PMK, MK assays; fold change at 10 µM; compound absorbance at 340 nm, fold over control; AID 708, 2007; 65,000 tested, under 10 active;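 active = at 10 µM dose, initial 340 nm absorbance at least 2 fold that of control wells; inactive = change under 2 fold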;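 also: initial absorbance extrapolated from kinetic A340 decline of NADH oxidation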
# Hits are given with their value; - = inactive; . = no result given; + = active, no number; [ ] = another dose, or the depositor's remark. Shown are actives, neighbours in structure and some others; about 6.5% of the full set was active somewhere.
SMILES,NADH coupling,MK inhibit,Spn PMK inh,DPM-DC inhibit,Autofluor 339,A340 absorber
Cc1cccc(-n2c(O)c(C=NCc3cccnc3)c(=O)[nH]c2=O)c1C,-,-,-,-,-,-
CCOC(=O)c1c(C)n(Cc2ccco2)c2ccc(O)cc12,-,-,-,-,-,-
CCCNc1oc(-c2cccc3ccccc23)nc1C#N,-,-,-,.,3.8,-
CCCCn1c(C)c(C(=O)OCC)c2c(CN3CCOCC3)c(O)ccc21,-,-,-,-,-,-
C=CCOC(=O)COc1cc(C)cc2oc(=O)c3c(c12)CCC3,-,-,-,.,2.4,-
Cc1[nH]c2ccccc2c1/C=N/O,-,-,-,-,-,-
Cc1ccnc(-n2c(C)nc3ccccc3c2=O)c1,-,-,-,-,-,-
CCC(=NCCCN1CCOCC1)c1c(O)n(Cc2ccccc2)c(=O)[nH]c1=O,-,-,-,-,-,-
COc1ccc(N=C(C)c2c(O)n(C)c(=O)n(C)c2=O)c(OC)c1,-,-,-,-,-,-
CCCCn1c(O)c(C=NC2CC3CCC2(C)C3(C)C)c(=O)[nH]c1=O (stereo not given),-,-,-,-,-,-
Cc1c2ccncc2c(C)c2c1[nH]c1ccccc12,-,-,-,+[fluoresces],2,-
Nc1c(C(=O)NCCc2ccccc2)c2nc3ccccc3nc2n1CCN1CCOCC1,-,-,-,.,3.9,-
Cc1cccc(-n2c(-c3ccco3)nc3ccccc3c2=O)n1,-,-,-,-,-,-
O=P(C(c1ccc2c(c1)OCO2)N1CCOCC1)(N1CCOCC1)N1CCOCC1 (stereo not given),-,-,-,-,-,-
CC(=O)OC1(c2ccccc2)CCN(C)C2CCCCC21 (stereo not given),-,-,-,-,-,-
O=C(Cn1ncc2c3ccccc3n(Cc3ccccc3)c2c1=O)N1CCC2(CC1)OCCO2,-,-,-,-,-,-
O=C(Cn1ncc2c3ccccc3n(Cc3ccccc3F)c2c1=O)N1CCC2(CC1)OCCO2,-,-,-,-,-,-
Cc1cc2c(C(F)(F)F)cc(=O)oc2c2c1NCCC2,-,-,26,-,-,-
CN1C(=O)N(C)C(=O)C(CCc2ccccn2)(CCc2ccccn2)C1=O,-,-,-,-,-,-
Fc1ccccc1N1CCN(Cc2c(F)cccc2F)CC1,-,49,-,-,-,-
c1ccc2c3c([nH]c2c1)CNCC3,-,-,-,-,-,-
CN1CCc2nc(SCC(=O)OC(C)(C)C)c(C#N)cc2C1,-,-,-,.,2.3,-
Cc1c2cnn(CC(=O)N3CCC4(CC3)OCCO4)c(=O)c2c(C)n1Cc1ccc(F)cc1,-,-,29,-,-,-
O=P1(NC2CCCC2)COc2ccccc2OC1,-,-,-,+,-,-
CCOc1cc(-c2nc3c(C)cccn3c2NCC2CCCO2)ccc1O (stereo not given),-,-,-,.,3.9,-
SMILES,NADH coupling,MK inhibit,Spn PMK inh,DPM-DC inhibit,Autofluor 339,A340 absorber
CC(C)(C)OC(=O)c1c(N)n(Cc2ccco2)c2nc3ccccc3nc12,-,-,-,.,2.5,-
Cc1cc(OCc2nn[nH]n2)c2c3c(c(=O)oc2c1)CCCC3,-,-,-,.,3.8,-
COc1cc(OC)c(OC)cc1CNCCc1ccc(OC)c(OC)c1,-,42,-,-,-,-
CCOC(=O)c1ccc(NC(=O)C2C3C=CC(O3)C2C(=O)O)cc1 (stereo not given),-,-,-,-,-,-
CCCCn1c(N)c(C(=O)NCCN2CCOCC2)c2nc3ccccc3nc21,-,-,-,.,2.1,-
Cc1ccc2cc3cc(C(=O)N4CCC5(CC4)OCCO5)oc3nc2c1,-,-,-,-,3.5,-
O=P(O)(O)/C=C(\Cl)c1ccccc1,-,-,-,-,-,-
CCOCC(=O)NC1CCSC1=O (stereo not given),-,-,25,-,-,-
Cc1cccc(N2CCc3c2nc2ccccc2c3N)c1,-,-,-,.,3.8,-
Nc1c(C(=O)NCCN2CCOCC2)c2nc3ccccc3nc2n1Cc1ccco1,-,-,-,.,3.9,-
COc1cc(CN2CCN(C(=O)COc3ccccc3)CC2)cc(OC)c1OC,-,47,-,-,-,-
CN(C)P(=NC(=S)c1cccn1C)(N(C)C)N(C)C,-,-,-,-,-,-
CN1C(=O)N(C)C(=O)C2(Sc3ccccc3C2=O)C1=O,-,-,-,.,5,-
CCN1CCC2(CCNC2)C1 (stereo not given),-,-,-,-,-,-
CN(C)CCOC(=O)c1cn(Cc2ccccc2)c2ccccc12,-,-,-,-,-,-
COCCNC(=O)c1c(NC(=O)c2ccco2)n(Cc2ccccc2)c2nc3ccccc3nc12,-,-,-,.,3.8,-
CC(=NCCN1CCOCC1)c1c(O)n(C2CCCCC2)c(=O)[nH]c1=O,-,-,-,-,-,-
Cc1nn(-c2ccccc2)c2c1C(c1ccc3c(c1)OCO3)SCC(=O)N2 (stereo not given),-,-,-,-,-,-
Fc1ccccc1N1CCN(Cc2ccc3c(c2)OCO3)CC1,-,-,-,-,-,-
OC12CCCCC1C(c1ccccc1)NCC2 (stereo not given),-,-,-,-,-,-
COc1cc(OC)c(OC)cc1CNC(C)C(O)c1ccccc1 (stereo not given),-,-,-,-,-,-
COc1ccc(CCNC(=O)c2c(N)n(CCN3CCOCC3)c3nc4ccccc4nc23)cc1,-,-,-,.,3.4,-
COCCCn1c(N)c(C(=O)OC(C)COC)c2nc3ccccc3nc21 (stereo not given),-,-,-,.,3.9,-
CCCCOCCCn1c(N)c(C(=O)OC(C)COC)c2nc3ccccc3nc21 (stereo not given),-,-,-,.,2.4,-
CCCCOC(=O)COc1cc(C)cc2oc(=O)c3c(c12)CCC3,-,-,-,-,-,-
Cc1cccn2c(NCC3CCCO3)c(C(C)C)nc12 (stereo not given),-,-,-,.,3.6,-
Nc1ccccc1C(=O)OCCOc1ccccc1,-,-,-,-,2.8,-
COc1ccccc1-n1c(O)c(C=Nc2c(C)n(C)n(-c3ccccc3)c2=O)c(=O)[nH]c1=O,-,-,-,-,-,-
c1ccc2c(c1)[nH]c1cnccc12,-,-,-,.,2.4,-
CCOC(=O)c1c(N)n(CCN2CCCCC2)c2nc3ccccc3nc12,-,-,-,.,4.9,-
